About 79,000 compounds went through this panel and 15% of them were active in at least one assay; those are over-represented in the sample as a whole. Unmarked numbers belong to inactive results. Calls of active or inactive are those of the source. No stated cut-off is given here; in the data, active means growth inhibition above about 70%; inactive means the rest.
What was measured:
[1] = NCI Yeast Anticancer Drug Screen. Data for the rad50 strain (AID 155);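 further: 0% = growth of vehicle-only cultures of the same strain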; settings: S. cerevisiae rad50 strain growth inhibition, stronger effect = higher value
In short: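 Readout: growth inhibition relative to vehicle-treated cultures. Compound exposure was carried out in a genetically defined yeast strain deficient in DNA damage repair.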

[2] = NCI Yeast Anticancer Drug Screen. Data for the mec2-1 strain (AID 157); settings: S. cerevisiae mec2-1 strain, stronger effect = higher value
In short: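 Vehicle-treated cultures served as reference for growth inhibition of compound-exposed mec2-1 yeast.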

[3] = NCI Yeast Anticancer Drug Screen. Data for the sgs1 mgt1 strain (AID 161);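 further: 0% = growth of cultures given vehicle only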; settings: S. cerevisiae sgs1 mgt1 strain, stronger effect = higher value
In short: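 Inhibition of yeast growth, normalised to vehicle-treated controls, is reported for a strain bearing genetic alterations in DNA damage repair.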

[4] = NCI Yeast Anticancer Drug Screen. Data for the cln2 rad14 strain (AID 165);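 further: 0% = growth equal to vehicle treated cultures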; settings: S. cerevisiae cln2 rad14 strain, stronger effect = higher value
In short: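 Each compound was tested on cln2 rad14 yeast. Inhibition of growth was calculated against vehicle-exposed controls.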

[5] = NCI Yeast Anticancer Drug Screen. Data for the bub3 strain (AID 167); settings: S. cerevisiae bub3 mutant strain, stronger effect = higher value
In short: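 Readout: yeast growth inhibition, expressed relative to vehicle-only wells. The test organism is a mutant strain from a panel with lesions in DNA repair or checkpoint genes.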

[6] = NCI Yeast Anticancer Drug Screen. Data for the mlh1 rad18 strain (AID 175); settings: S. cerevisiae mlh1 rad18 strain growth inhibition, stronger effect = higher value
In short: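 Vehicle-treated cultures served as the reference for growth inhibition in a yeast strain carrying DNA damage repair alterations exposed to each compound.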

[7] = at 5.0 µM (retest, dose inferred, filed as 0.5)
[8] = at 50.0 µM (retest, dose inferred, filed as 5.0)

Row | SMILES | growth inhibition [1, 7] [%] | growth inhibition [1, 8] | growth inhibition ([1]; at 50.0 µM) | growth inhibition [2, 7] [%] | growth inhibition [2, 8] | growth inhibition ([2]; at 50.0 µM) | growth inhibition [3, 7] [%] | growth inhibition [3, 8] | growth inhibition ([3]; at 50.0 µM) | growth inhibition [4, 7] [%] | growth inhibition [4, 8] | growth inhibition ([4]; at 50.0 µM) | growth inhibition [5, 7] [%] | growth inhibition [5, 8] | growth inhibition ([5]; at 50.0 µM) | growth inhibition [6, 7] [%] | growth inhibition [6, 8] | growth inhibition ([6]; at 50.0 µM)
1 | CCCCC1(C(O)CC)Sc2ccccc2N1C (stereo not given) | -7 | 24% | 31.8% | 2 | 82% (active) | 41.5% | -2 | 83% (active) | 50.6% | 1 | 36% | 65.9% | -14 | 67% | 61.6% | -12 | 90% (active) | 56%
2 | CC12CCC(O)CC1=CCC1C2CCC2(C)/C(=C\C#N)CCC12 (stereo not given) | -6 | 53% | 69.2% | 5 | 78% (active) | 9.9% | 11 | 90% (active) | 52.3% | 2 | 81% (active) | -1.95% | 2 | 87% (active) | 31.3% | -8 | 97% (active) | 73.9% (active)
3 | CN(/N=C/C(O)C(O)C(O)CO)c1ccccc1 (stereo not given) | 20 | 97% (active) | 98% (active) | 3 | 99% (active) | 98.5% (active) | 9 | 99% (active) | 98.5% (active) | 14 | 98% (active) | 98.5% (active) | 36 | 99% (active) | 98.5% (active) | 47 | 99% (active) | 98.8% (active)
4 | O=C1C=C(c2ccccc2)OC1(Nc1ccccc1)c1ccccc1 (stereo not given) | 4 | 60% | 71.7% (active) | 4 | 65% | 56.6% | 2 | 62% | 76.4% (active) | 9 | 53% | 45.2% | 11 | 62% | 72.8% (active) | 9 | 67% | 59.9%
5 | CC(C)(Oc1ccc(-c2cccc3ccccc23)cc1)C(=O)O | 9 | 42% | 58.3% | 5 | 51% | 13.7% | 6 | 49% | 29.4% | -6 | 54% | 70.5% (active) | 13 | 54% | 67.8% | -6 | 49% | 28.8%
6 | O=C(O)CCCNc1ncc2c(n1)-c1ccccc1OC2 | 19 | 7% | 65.5% | 11 | 9% | 51% | 8 | 12% | -3.35% | 20 | 15% | -26% | 14 | 8% | -22.9% | 12 | 9% | -9.3%
7 | Cc1ccc2c(c1)[n+]([O-])c(N)n[n+]2[O-] | 21 | 61% | 75.7% (active) | 1 | 35% | 48.4% | 17 | 43% | 57.1% | 11 | 47% | 40.2% | -7 | 36% | 43.1% | 20 | 64% | 50.6%
8 | N#Cc1c(-c2ccc(Cl)cc2)c(C#N)c(=O)n(NS(=O)(=O)c2ccccc2)c1S | 51 | 83% (active) | 39.6% | 29 | 78% (active) | 86.2% (active) | 30 | 93% (active) | 81.3% (active) | 46 | 63% | 19.4% | 50 | 88% (active) | 70.8% (active) | 36 | 71% (active) | 77.5% (active)
9 | O=C(CCl)N1CCN(C(c2ccccc2)c2ccccc2)CC1 | 6 | 96% (active) | 95% (active) | 12 | 95% (active) | 85.8% (active) | 9 | 97% (active) | 97.8% (active) | 12 | 91% (active) | 81.2% (active) | 13 | 97% (active) | 95.5% (active) | 15 | 97% (active) | 97.5% (active)
10 | CC1C[N+](C)(C)C(C)C(=O)C1(c1ccccc1)c1ccccc1 (stereo not given) | -9 | 2% | 6.6% | -2 | 2% | 10.9% | -23 | 3% | -10.3% | -1 | -2% | -13.4% | -4 | -2% | 28.2% | -6 | -4% | 19.1%

From PubChem BioAssay (NCI)
